# Data reported in PubChem BioAssay.
# Activity calls are given as the source filed them. Unless noted, no rule for the calls is given here.
# How the values were obtained:
# [1] = resazurin metabolic signal in HepG2 cells – cell-based, resazurin fluorescence, 24 h, PK04 Diversity Set, profiling panel (AID 1172); conditions: HepG2 viability, higher = more signal; also: test concentration not given here
# [2] = budding yeast growth changes without added modifier – OD600, strain BY4716, 24 h, basal condition, primary screen (AID 1173); conditions: S. cerevisiae BY4716 growth, OD600, 24 h; higher = more signal, called active from +8 up or from −8 down
# [3] = viability profiling in MM1S myeloma cells – cell-based, resazurin fluorescence, basal, 24 h, PK04 Diversity Set, profiling panel (AID 1174); conditions: higher = more signal, called active from +8 up or from −8 down;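 also: MM1S multiple myeloma cell line; test concentration not given here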
# [4] = target: Dihydroorotate dehydrogenase (quinone), mitochondrial (Plasmodium falciparum (isolate 3D7)) (UniProt Q08210); assay: inhibition of P. falciparum DHODH – biochemical, C-terminal His tag, absorbance 600 nm, primary screen (AID 1175); conditions: PfDHODH enzyme, DCIP absorbance 600 nm; higher = more signal, called active from +8 up or from −8 down;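 also: recombinant parasite enzyme with a five histidine tag at its C terminus; test concentration not given here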
# Chain of Dihydroorotate dehydrogenase (quinone), mitochondrial (Plasmodium falciparum (isolate 3D7)) (Q08210 whole entry, looked up): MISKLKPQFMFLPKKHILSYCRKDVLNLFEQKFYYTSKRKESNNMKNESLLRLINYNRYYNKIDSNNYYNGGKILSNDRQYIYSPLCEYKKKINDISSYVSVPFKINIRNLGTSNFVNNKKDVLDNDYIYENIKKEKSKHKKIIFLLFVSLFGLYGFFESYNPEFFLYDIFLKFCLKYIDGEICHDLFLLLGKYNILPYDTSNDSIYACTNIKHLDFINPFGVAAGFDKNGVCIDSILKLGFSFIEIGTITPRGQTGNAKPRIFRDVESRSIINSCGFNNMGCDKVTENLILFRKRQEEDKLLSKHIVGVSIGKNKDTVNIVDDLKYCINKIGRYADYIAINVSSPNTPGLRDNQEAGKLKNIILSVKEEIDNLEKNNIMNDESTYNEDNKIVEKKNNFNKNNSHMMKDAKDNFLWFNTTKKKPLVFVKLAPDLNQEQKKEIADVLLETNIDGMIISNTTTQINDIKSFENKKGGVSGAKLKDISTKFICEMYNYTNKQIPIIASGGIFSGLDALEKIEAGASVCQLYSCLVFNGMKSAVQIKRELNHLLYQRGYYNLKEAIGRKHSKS
# [5] = inhibition of PAO1 biofilm formation – strain PAO1, LB-PBS medium, absorbance 600 nm, primary screen (AID 1176); also: test concentration not given here; conditions: P. aeruginosa PAO1 growth/biofilm, A600, 12 h; higher = more signal
# [6] = growth modulation of vineyard yeast isolate – strain RM11-1a, OD600, basal, 24 h, primary screen (AID 1177);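 also: cultures grown under basal conditions with no added stressor; test concentration not given here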; conditions: S. cerevisiae RM11-1a growth, OD600, 24 h; higher = more signal, called active from +8 up or from −8 down
# [7] = growth of efflux-deficient E. coli DRC39 – strain DRC39, OD650, 24 h, E. coli filamentation inducers, primary screen (AID 1178);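 also: growth measured as culture turbidity by optical density at 650 nm; test concentration not given here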; conditions: E. coli DRC39 acrAB, higher = more signal, called active from +8 up or from −8 down
# [8] = growth of efflux-deficient E. coli DRC39 – strain DRC39, OD650, 48 h, E. coli filamentation inducers, primary screen (AID 1179);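 also: screen aims at cell division blockers that make cells filament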; conditions: E. coli DRC39 delta-acrAB growth, higher = more signal, called active from +8 up or from −8 down
# [9] = viability profiling in RPMI8226 myeloma cells – cell-based, resazurin fluorescence, basal, 24 h, PK04 Diversity Set, profiling panel (AID 1180); conditions: higher = more signal;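 also: RPMI8826 multiple myeloma cell line at 5000 cells per well; test concentration not given here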
# [10] = target: E3 ubiquitin-protein ligase XIAP (Homo sapiens) (UniProt P98170); assay: small molecules binding XIAP protein – biophysical, small-molecule microarray, fluorescence 635 nm, primary screen (AID 1181); conditions: higher = more signal;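 also: score merges 667 nm emission and signal to noise over triplicate slides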
# Chain of E3 ubiquitin-protein ligase XIAP (Homo sapiens) (P98170 whole entry, looked up): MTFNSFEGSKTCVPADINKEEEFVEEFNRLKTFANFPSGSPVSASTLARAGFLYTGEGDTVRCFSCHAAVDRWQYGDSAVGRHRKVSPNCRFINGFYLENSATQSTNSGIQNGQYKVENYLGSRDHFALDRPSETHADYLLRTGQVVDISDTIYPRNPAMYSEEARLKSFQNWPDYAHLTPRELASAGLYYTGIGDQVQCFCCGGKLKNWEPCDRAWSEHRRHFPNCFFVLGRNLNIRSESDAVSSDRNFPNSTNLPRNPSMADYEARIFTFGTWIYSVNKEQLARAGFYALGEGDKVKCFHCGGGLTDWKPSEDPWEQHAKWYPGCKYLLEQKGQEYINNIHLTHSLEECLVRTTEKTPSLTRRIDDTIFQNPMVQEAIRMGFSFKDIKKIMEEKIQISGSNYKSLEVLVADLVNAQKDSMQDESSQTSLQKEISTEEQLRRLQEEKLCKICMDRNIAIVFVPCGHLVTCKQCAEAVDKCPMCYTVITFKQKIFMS
Compound,z-score [1],z-score [2],z-score [3],composite z-score [4],z-score [5],z-score [6],z-score [7],z-score [8],z-score [9],composite z-score [10]
CN1C(=O)C2C(C1=O)C1C=C(CCCO)C2C(c2cccs2)N1Cc1cc2c(cc1Br)OCO2 (stereo not given),-0.0567,-1.67 (inactive),-0.35 (inactive),-0.539 (inactive),-0.131 (inactive),0.0034 (inactive),0.19 (inactive),-0.512 (inactive),0.0707,0.176
[N-]=[N+]=Nc1ccccc1C[C@]1(C(=O)O)N=C(c2ccc(OCCCO)cc2)O[C@H]1c1ccccc1N=[N+]=[N-],0.675,-2.36 (inactive),-0.0953 (inactive),0.463 (inactive),1.13 (inactive),-0.296 (inactive),2.43 (inactive),0.76 (inactive),-0.215,-0.145
CCOC(=O)C[C@H]1[C@H](OC(=O)c2ccc(C(=O)c3ccccc3)cc2)[C@@H](NC(=O)CC(C)C)c2cc(OCCCO)ccc2N1C(=O)Cc1ccc(OC)cc1,-0.204,-0.316 (inactive),0.191 (inactive),0.166 (inactive),0.608 (inactive),0.113 (inactive),-0.445 (inactive),-0.0261 (inactive),0.0274,-0.289
Cc1ccc(S[C@]2(C(=O)NC(C)C)CC(=O)N(C(C)C)[C@@H]2c2ccc(CO)cc2I)cc1,0.197,-2.15 (inactive),-0.463 (inactive),0.0738 (inactive),0.444 (inactive),-0.471 (inactive),0.882 (inactive),-0.0992 (inactive),-1.72,0.158
C=C[C@@H](OC)[C@H](OC(=O)Nc1ccc(SC)cc1)c1ccc(OCCO)cc1,-0.8,-0.88 (inactive),-0.415 (inactive),-0.915 (inactive),0.838 (inactive),0.884 (inactive),-0.967 (inactive),-1.5 (inactive),-0.306,-0.0918
C=C(COC)C(=O)CC[C@H](OC(=O)c1cccnc1)c1ccc(CO)o1,-0.655,-1.29 (inactive),-0.317 (inactive),-3.37 (inactive),0.142 (inactive),-0.663 (inactive),-0.659 (inactive),-0.649 (inactive),-0.732,0.0565
CCOC(=O)C1=CC[C@@H](c2ccccc2)N(S(=O)(=O)c2ccc(C)cc2)[C@H]1c1cccc(OC)c1,0.0088,2.25 (inactive),-0.387 (inactive),-0.777 (inactive),0.325 (inactive),1.21 (inactive),-0.577 (inactive),0.244 (inactive),-1.22,-0.022
COc1ccc(C(O)C2C=CC3C(=O)N(c4ccccc4)C(=O)C3N2Nc2ccc(C(C)C)cc2)c2ccccc12 (stereo not given),-2.57,-1.62 (inactive),-0.871 (inactive),0.183 (inactive),1.8 (inactive),0.427 (inactive),0.0571 (inactive),0.313 (inactive),-0.208,0.349
[N-]=[N+]=NCc1ccccc1[C@@H]1OC(c2ccc(OCCCO)cc2)=N[C@]1(Cc1ccccc1N=[N+]=[N-])C(=O)N1CCCCC1,0.56,-0.139 (inactive),-1.98 (inactive),0.303 (inactive),0.327 (inactive),1.09 (inactive),-0.0949 (inactive),0.599 (inactive),-2.88,0.172
C=CCC(OC(C)=O)[C@@H]1[C@@H](N(Cc2ccc(-c3cccc(C(F)(F)F)c3)o2)C(=O)c2ccc(C)cc2)c2cc(OCCCO)ccc2N1C(=O)Cc1ccc(OC)cc1 (stereo not given in full),0.91,-0.455 (inactive),0.104 (inactive),-1.55 (inactive),-0.194 (inactive),0.74 (inactive),0.145 (inactive),1.11 (inactive),1.11,0.0871
COc1ccc(C#Cc2ccc3c(c2)[C@]2(C(=O)N3)[C@H](C(=O)N3CCCCCCC3)[C@H]3C(=O)O[C@H](c4ccccc4)[C@H](c4ccccc4)N3[C@@H]2c2ccc(O)cc2)cc1,0.629,0.299 (inactive),0.697 (inactive),-8.52 (active),1.19 (inactive),0.136 (inactive),-0.45 (inactive),-0.601 (inactive),0.428,-0.0149
CCC(CC)C(O)C1C=CC2C(=O)N(c3ccccc3)C(=O)C2N1Nc1ccc([N+](=O)[O-])cc1 (stereo not given),-0.536,0.593 (inactive),-0.89 (inactive),0.837 (inactive),0.862 (inactive),0.105 (inactive),-0.667 (inactive),-0.162 (inactive),-0.587,0.0855
